High-throughput results deposited in PubChem by National Center for Advancing Translational Sciences (NCATS).
HEK293 viab: GF-AFC viability counterscreen for inhibitors of alpha-synuclein gene (SNCA) expression | HEK-293-SNCA-luc viability, GF-AFC fluorescence, 24 h | Potency, µM (doses to about 57.1 µM), without a hit: at the highest dose activity change, negative = cytotoxicity, actives largely listed as cytotoxic | 150,000 tested, 0.12% active;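 further: potency means the concentration at half of the fitted maximal effect; 0% = DMSO-treated cells and -100% = medium-only wells without cells; nearly all actives have a fitted effect of over 30% in size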
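Cytotoxicity counterscreen: after 24 h compound treatment of genome-edited SNCA-luciferase HEK-293 cells, live-cell protease substrate GF-AFC read by fluorescence after 30 min; activity scaled between DMSO (0%) and medium-only (-100%), curves Hill-fitted.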
GPT2 inhibitor: Primary qHTS assay for inhibitors of Glutamate pyruvate transaminase 2 (GPT2) | Alanine aminotransferase 2 (Homo sapiens), Q8TD30 | Recombinant GPT2, coupled pyruvate oxidase/HRP Amplex Red fluorescence | Potency, µM (doses to about 57.7 µM), inactives show at the top dose activity change, negative = inhibition, usual class: inhibitors | 100,000 tested, 0.25% active | AID 1671188, 2021; further: potency means the concentration at half of the fitted maximal effect; on the % scale 0 is the no-effect control and ±100 the full control effect; nearly all actives have a fitted effect of over 60% in size
Target sequence (Q8TD30 whole entry, looked up): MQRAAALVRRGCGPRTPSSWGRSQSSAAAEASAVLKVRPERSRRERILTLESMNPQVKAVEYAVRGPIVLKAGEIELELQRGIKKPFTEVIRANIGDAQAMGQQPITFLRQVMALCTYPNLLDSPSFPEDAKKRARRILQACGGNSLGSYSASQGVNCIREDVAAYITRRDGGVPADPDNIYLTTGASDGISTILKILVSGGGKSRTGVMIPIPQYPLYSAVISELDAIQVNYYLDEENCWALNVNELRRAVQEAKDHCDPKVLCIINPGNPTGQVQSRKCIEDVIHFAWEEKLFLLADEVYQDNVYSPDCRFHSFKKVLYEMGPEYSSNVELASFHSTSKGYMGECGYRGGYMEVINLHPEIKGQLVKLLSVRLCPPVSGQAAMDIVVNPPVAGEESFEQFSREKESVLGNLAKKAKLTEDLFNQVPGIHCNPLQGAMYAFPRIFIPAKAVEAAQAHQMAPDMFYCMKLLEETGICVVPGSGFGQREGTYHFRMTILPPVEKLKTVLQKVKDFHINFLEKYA
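Fluorescence read-out: pyruvate from GPT2 turnover coupled to pyruvate oxidase, HRP and Amplex Red (0.2mM ThPP, 0.2U/mL PO and HRP, 50uM Amplex final). Substrates 250uM a-KG, 2mM L-alanine; enzyme 10ng/uL; 30 min RT.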
SNCA expr inhib: Primary qHTS assay for inhibitors of alpha-synuclein gene (SNCA) expression | 140,000 tested, 0.17% active | HEK-293 SNCA-luciferase knock-in, luminescence, 24 h | Potency, µM (series often up to 57.2 µM), for inactives: at the top dose activity change, negative = inhibition, actives largely listed as inhibitors;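 further: potency means the concentration at half of the fitted maximal effect; plate controls were DMSO cells for no effect and cell-free wells for full effect; nearly all actives have a fitted effect of over 45% in size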
GPT2 inh cnf: Confirmatory qHTS assay for inhibitors of Glutamate pyruvate transaminase 2 (GPT2) | shares compounds with GPT2 inhibitor | GPT2 enzyme, coupled Amplex Red pyruvate fluorescence | Potency, µM, actives largely listed as inhibitors | 95 tested, 90% active | AID 1671187, 2021
Active calls of the source: *; i = inactive; ? = inconclusive; . = not tested or not shown; ! = not confirmed by another sample; [ ] = remark or other dose. Shown are actives, neighbours in structure and some others; about 0.32% of the full set was active somewhere. The call rests on the fitted dose curve; in most records, active means well fitted curve in the direction sought with a large enough effect; inconclusive means small, poorly fitted or top-dose-only effect, or another doubt; inactive means no such curve, though single readings can be large; an effect the other way counts as inactive or inconclusive.

SMILES	HEK293 viab	GPT2 inhibitor	SNCA expr inhib	others
O=c1cc(-c2ccccc2)oc2cc(O)c(O)c(O)c12	-27%	i	28%
Fc1ccccc1CN1CCNc2cnc(Nc3ccccc3)cc2C1	-25%[87.6 µM]	-84%[88.5 µM]	?
O=C(NC1CCN(Cc2cccc(-c3cccs3)c2)CC1)c1ccccn1	-5%[12.5 µM]	-15%	-6%
COc1ccc(CCNC(=O)c2cc(-c3cccc(C(F)(F)F)c3)c3nncn3n2)cc1	-5%	5%	4%
COc1ccccc1C(=O)NC1CCCN(Cc2cccc(-c3ccc(C)c(Cl)c3)c2)C1 (configuration not stated)	-11%	-6%	-27%
Cc1cc(NC(=O)c2cc(-c3cccc(Cl)c3)on2)nn1Cc1ccc(Cl)cc1	4%	.	15%
Cn1ccc2cc(NCc3nnc(C(=O)N4CCC[C@@H]4CN4CCCC4)n3-c3ccccc3)ccc21	-2%	?	24%	GPT2 inh cnf=?
CCC(=O)c1cc2c(cc1NC(=O)c1ccccc1F)OCCO2	1%	.	12%
COc1ccc(NC2CCCN(CC(=O)Nc3ccc(C)cn3)C2)cc1 (configuration not stated)	-1%	?	-5%	GPT2 inh cnf=5.4*
COc1ccc(-c2ccc3ncc4c(c3c2)n(-c2ccc(N3CCNCC3)c(C(F)(F)F)c2)c(=O)n4C)cn1	30µM*!	2%	?
Cc1cc2c(N3CCCC3)nc(N3CCCC3)nc2n1C	?	?	.	GPT2 inh cnf=?
COc1cc(N2CCC(N(C)C)CC2)ccc1Nc1ncc(Cl)c(Nc2ccccc2P(C)(C)=O)n1	?	1.9µM*	8.5µM*	GPT2 inh cnf=2.2*
O=C(c1cccs1)N1CCOc2ccc(N3CCCC3)cc2C1	-10%	1.3µM*	-24%	GPT2 inh cnf=1.4*
C#CCNC(=O)C1CCCN(Cc2cccc(-c3ccc(F)cc3F)c2)C1 (configuration not stated)	-7%	2%	-18%
C=CC(=O)Nc1cccc(Nc2nc(Nc3ccc(N4CCN(C(C)=O)CC4)cc3OC)ncc2C(F)(F)F)c1	?	3.2µM*	.	GPT2 inh cnf=2.2*
CCCn1ncc(N2CCC(C(=O)N(CCCOC)Cc3ccc4c(c3)CCCN4CC)CC2)cc1=O	-23%	10µM*	-5%	GPT2 inh cnf=1.7*
CC(=O)Nc1ccc(-c2c(C3CC3)nn(-c3cccc(C)c3)c2OC(C)=O)cc1	?	?	-14%	GPT2 inh cnf=9.7*
CN1CCOc2c(C(=O)NCCC(N)=O)cc(-c3ccccc3)cc21	-13%[87.6 µM]	i	8%[87.6 µM]
COc1cc(N2CCC(O)CC2)ccc1Nc1cc(Nc2ccccc2S(=O)(=O)C(C)C)c2cc[nH]c2n1	?	3.4µM*!	?	GPT2 inh cnf=3.4*
CC(C)(N)C(=O)N1CCCC(N2CCN(Cc3ccc4c(c3)OCO4)CC2)C1 (configuration not stated)	-4%	?	8%
Cn1c([C@H]2CCN(Cc3cccc(C#N)c3)C2)nc2ccccc21	-7%[87.6 µM]	?	7%[87.6 µM]
COc1cccc([S+](=O)([O-])N2CCNc3cnc(Nc4ccc(N5CCOCC5)cc4)nc3C2)c1	0%	1.1µM*	-4%	GPT2 inh cnf=1.2*
Cc1cnc(Nc2ccc(F)cc2Cl)nc1-c1c[nH]c(C(=O)NC(CO)c2cccc(Cl)c2)c1 (configuration not stated)	-27%	7.1µM*	.	GPT2 inh cnf=3.4*
O=S(=O)(c1ccccc1)N1CCCC(c2nc(CCOCC3CC3)no2)C1 (configuration not stated)	0%	-10%	35%
Cc1cc(CNC(=O)c2cc(-c3ccc(N4CCOCC4)cc3)cc3c2OCCN3C)no1	3%	3%	-11%
SMILES	HEK293 viab	GPT2 inhibitor	SNCA expr inhib	others
COc1ccccc1C(=O)Nc1cc(C2CCCC2)nn1C	7%[87.6 µM]	i	15%[87.6 µM]
CN(C)c1ccc(Nc2nc(N)n(C(=O)c3c(F)cccc3F)n2)cc1	-21%	3.2µM*	55%	GPT2 inh cnf=1.2*
COc1ccc(CN2CCNc3cnc(Nc4ccccc4)cc3C2)cn1	-9%[87.6 µM]	?	-5%[87.6 µM]	GPT2 inh cnf=3.1*
COCCNCCCn1c(C(=O)CF)c(-c2ccc(C)cc2)c2c(N)ncnc21	-11%	i	-28%
COc1ccc(-c2ccc3nc(-c4cccc(Cl)c4)oc3c2)c(OC)c1OC	10%	?	-7%	GPT2 inh cnf=2.4*
COc1ccc(Nc2ccnc(N3CCC(C(=O)NCc4ccc(F)cc4)CC3)n2)cc1	-14%[12.5 µM]	i	-5%
COc1cccc(-c2ccccc2NC(=O)C2CCN(Cc3cc(OC)ccc3O)CC2)c1	-30%	?	-30%
O=C(NC1CCN(c2ccnc3ccnn23)CC1)c1ccc(Cl)cc1	4%	-9%	7%
Cc1ccc2c(c1)C(N1CCN(C)CC1)=Nc1cccnc1N2	2%	i	-6%
Cc1ccc(NC(=O)c2ccc(CN3C(=O)NC4(CCOCC4)C3=O)cc2)cc1C	2%	i	21%
O=C(NC1CCCCC1)N1CCC(Oc2ccc(-c3noc(C4CC4)n3)cc2)C1 (configuration not stated)	-27%	1%	55%
O=C(NCCc1ccccc1)[C@@H]1CCCN1c1nccc(Nc2ccccc2Cl)n1	-10%[12.5 µM]	4%	5%
CNC(=O)c1cccc(-c2cnc(Nc3ccc(N4CCOCC4)cc3)c3c2CCO3)c1	-23%[87.6 µM]	?	96%[87.6 µM]	GPT2 inh cnf=6.3*
COc1cc(N2CCOCC2)ccc1Nc1ncc(Cl)c(Nc2ccccc2NS(C)(=O)=O)n1	-30%	5µM*	.	GPT2 inh cnf=1.5*
O=C(O)[C@H]1O[C@H](Oc2cc3oc(-c4ccccc4)cc(=O)c3c(O)c2O)[C@H](O)[C@@H](O)[C@H]1O	?	3.4µM*	15%	GPT2 inh cnf=3.1*
O=C(C1CCCC1)N1CCc2nc(C3CC3)nc(-c3ccc(O)cc3)c2CC1	?	i	?
O=C(C1CC1)N1CCN(c2nccc(Nc3ccccc3Cl)n2)CC1	-11%	-3%	77%
COc1ccc(CNC(=O)C2CCN(c3nccc(Nc4ccc(C)cc4)n3)CC2)cc1	-2%[12.5 µM]	1%	7%
O=C(NCc1cccc(F)c1)C1CCCN(c2nccc(Nc3ccccc3F)n2)C1 (configuration not stated)	2%[12.5 µM]	-13%	-18%
COc1ccccc1-c1ccc(C(=O)N2CCC(C(=O)NCc3ccc(C(F)(F)F)cc3)CC2)cc1	-2%[12.5 µM]	i	43%
COc1ccc(N2CCN(C(=O)c3nc(SC)ncc3Cl)CC2)cc1	-9%	.	3%
CCc1nc(C(N)=O)c(Nc2ccc(N3CCC(N4CCN(C)CC4)CC3)c(OC)c2)nc1NC1CCOCC1	?	8.6µM*	10%	GPT2 inh cnf=3.1*
COc1ccc(NC(=O)c2cnc[nH]2)cc1	-12%	.	14µM*
COc1ccc(Nc2ncc3c(n2)CCN(Cc2cccc(F)c2F)C3)c(OC)c1	-12%	.	-6%
COc1ccccc1-c1cccc(C(=O)N2CCC[C@H]2C(=O)NCC2CCCCCC2)c1	5%[12.5 µM]	?	-27%
SMILES	HEK293 viab	GPT2 inhibitor	SNCA expr inhib	others
CN1CCOc2c(C(=O)NCCc3ccccc3)cc(N3CCOCC3)cc21	-5%[87.6 µM]	?	2%[87.6 µM]
COc1cc(N2CCC(N3CCN(C)CC3)CC2)ccc1Nc1ncc(Cl)c(Nc2ccccc2S(=O)(=O)C(C)C)n1	?	2.2µM*	10%	GPT2 inh cnf=3.1*
O=C(NCC1CC1)c1ccc2nc(-c3ccccn3)oc2c1	7%[87.6 µM]	i	-11%[87.6 µM]
COCC(=O)Nc1ccc(-c2c(C(C)C)nn(-c3cccc(F)c3)c2OC(C)=O)cc1	-14%	?	5%
O=C(Nc1cccc(Cl)c1)c1cnc[nH]1	-11%	.	48%
COc1cc(N2CCOCC2)ccc1Nc1ncc(F)c(Nc2ccccc2NS(C)(=O)=O)n1	-30%	3.2µM*	.	GPT2 inh cnf=1.9*
CCNc1nc(Nc2cc(F)c(C(=O)N3CCOCC3)cc2OC)ncc1C(F)(F)F	-19%	2%	.
